{
  "source": "PubChem BioAssay AID463254",
  "about": "(National Center for Advancing Translational Sciences (NCATS), 2010)",
  "note": "About 40 (0.01%) of roughly 330,000 compounds were called active. Shown is part of a subset that was picked to be rich in actives. Values without a mark were called inactive. Calls come from the whole dose curve; as a rule, active = well fitted inhibition curve with a large enough effect; inconclusive = small, poorly fitted or top-dose-only effect, or effect the other way; inactive = flat fitted curve, though single readings scatter. Potency is the fitted concentration of half-maximal effect.",
  "data": [
    {"target": "Ubiquitin carboxyl-terminal hydrolase 2 (Homo sapiens) (UniProt O75604)", "sequence (O75604 whole entry, looked up)": "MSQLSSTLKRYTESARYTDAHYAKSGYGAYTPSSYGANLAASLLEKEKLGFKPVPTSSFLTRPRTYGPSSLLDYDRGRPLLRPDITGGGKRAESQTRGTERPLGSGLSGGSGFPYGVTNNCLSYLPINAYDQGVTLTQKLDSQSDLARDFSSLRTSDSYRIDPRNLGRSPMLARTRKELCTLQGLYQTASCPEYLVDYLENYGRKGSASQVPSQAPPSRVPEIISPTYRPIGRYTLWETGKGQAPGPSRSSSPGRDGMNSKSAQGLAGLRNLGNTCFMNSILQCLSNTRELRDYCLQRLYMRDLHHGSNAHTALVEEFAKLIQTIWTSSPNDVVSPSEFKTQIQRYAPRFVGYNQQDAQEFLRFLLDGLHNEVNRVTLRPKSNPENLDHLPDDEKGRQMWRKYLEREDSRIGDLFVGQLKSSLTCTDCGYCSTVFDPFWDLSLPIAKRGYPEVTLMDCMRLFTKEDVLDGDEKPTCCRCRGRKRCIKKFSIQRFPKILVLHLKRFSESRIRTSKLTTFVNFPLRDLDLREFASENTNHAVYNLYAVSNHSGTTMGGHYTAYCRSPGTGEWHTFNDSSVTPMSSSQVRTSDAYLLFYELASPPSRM", "experiment": "qHTS Assay for Inhibitors of Ubiquitin-specific Protease USP2a Using CHOP2 as the Reporter", "conditions": "USP2 core, Ub-CHOP2 coupled fluorogenic reporter, 485/531; series mostly up to 38.3 µM; activity change, negative = inhibition: at the top concentration", "source_text": "NIH Molecular Libraries Screening Centers Network [MLSCN] NIH Chemical Genomics Center [NCGC] MLSCN Grant: XO1-MH079852-01 PI Name: Nicholson, Ben. Progenra Inc, Malvern, PA NCGC Assay Overview: Homeostasis of cellular proteins is maintained through a combination of synthesis and degradation. The pathway that accounts for the majority of protein degradation is the ubiquitin-proteasomal pathway. Ubiquitin (Ub) is highly conserved in all cells and the generation of a multi-Ub chain typically targets proteins for degradation by the proteasome. However, ubiquitination is highly reversible and dynamic. Deubiquitination, the reverse process, is catalyzed through the action of enzymes referred to as isopeptidases or deubiquitinating enzymes (DUBs). This group of enzymes is collectively responsible for maintaining adequate pools of free ubiquitin and regulating the ubiquitination status of cellular proteins. The class of DUBs referred to as the ubiquitin-specific proteases (USP) family functions endoproteolytically to cleave Ub chains from a wide range of protein substrates. USP2a deubiquitinates fatty acid synthase (FASN) which has recently been identified as an emerging oncology target. To identify inhibitors of USP2a a cell-free assay was employed. […] The reporter enzyme chosen is an enterokinase called CHOP2, which is activated when the Ub is cleaved by USP2. The free and now activated reporter can subsequently act on its reporter substrate. Thus, this coupled assay gives a fluorescent read-out at excitation/emission wavelengths of 485/531. The assay was developed by Progenra, Inc. and has been licensed for sale by LifeSensors, Inc. as Ub-CHOP2-Reporter-Kit (#PR1101).\nNCGC Assay Protocol Summary: The assay buffer, prepared fresh at the day of the assay, contains 20mM Tris-HCl pH 8.0, 2mM CaCl2, 2mM beta-Mercaptoethanol, 0.05% CHAPS. 3ul of 20nM (10nM final) USP2 core, which is stored on ice, is dispensed into a medium-binding black solid Kalypsys 1,536 well plate using the Kalypsys dispenser. The assay plate is then pinned with 23nL compound with the Kalypsys pintool in columns 5-48. The controls are pinned as follows: column 1 two-fold dilutions of 2M NEM in duplicate; column 2 2M NEM (final concentration 38.2mM); column 3&4 DMSO. The assay plate is incubated at RT for 30min. Subsequently, 1.5uL of 100nM (25nM final) Ub-CHOP2 and 1.5uL of 100nM (25nM final) Reporter Substrate (both stored on ice and protected from light) were dispensed into the plate using the Kalypsys dispenser. Plates were read after 60min RT incubation on a ViewLux (Perkin Elmer) plate reader using the following wavelengths Ex 485nm /Em 531nm. Data were normalized to the to AC100 inhibition (NEM). Concentration-response curves were fitted to the normalized data and the concentration-response curves were then classified based on curve quality (r2), response magnitude and degree of measured activity. The time zero reading was used to flag fluorescence artifacts. Keywords: ubiquitination, deubiquitination, proteases, profluorescent, MLSMR, MLPCN, NIH Roadmap, qHTS, NCGC", "units": {"activity change, negative = inhibition": "%"}, "values": [
      {"smiles": "O=C(OCC1O[C@@H](OC(=O)c2cc(O)c(O)c(O)c2)[C@@H](OC(=O)c2cc(O)c(O)c(O)c2)[C@@H](OC(=O)c2cc(O)c(O)c(O)c2)[C@@H]1OC(=O)c1cc(O)c(O)c(O)c1)c1cc(O)c(O)c(O)c1", "note": "(stereo not given in full)", "Potency": "6.31 µM (active)"},
      {"smiles": "CC(C)(C)[C@]1(O)C[C@@H]2OC(=O)C[C@@]23C(=O)O[C@@H]2OC(=O)[C@H](O)[C@]213", "activity change, negative = inhibition": -0.667},
      {"smiles": "Cc1ccnc(-n2c(C)cc(/C=C3\\C(=O)NC(=S)N(C)C3=O)c2C)c1", "activity change, negative = inhibition": 4.37},
      {"smiles": "NC(=O)Cn1cc(C(=O)c2ccccc2F)c2ccccc21", "activity change, negative = inhibition": -1.61},
      {"smiles": "CC12CN3CC(C)(CN(C1)C3c1cccs1)C2", "note": "(stereo not given)", "activity change, negative = inhibition": 4.94}
    ]}
  ]
}
